Measured values: PubChem BioAssay
Where “and” joins values, the source holds several entries; their conditions need not be identical. Equal entries are not always repeated. Calls of active or inactive are those of the source.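 Rule for the calls, unless noted: active = thallium flux through the channel raised or lowered by more than 3 SD from vehicle-only wells, actives on both sides; inactive = the rest.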

How the values were obtained:
[1] = hESC survival regulators, cell-based (AID 493140; call rule not given here;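 note: cells exposed to compounds for four days before counting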); conditions: human embryonic stem cell survival screen; stronger effect = higher value
[2] = target: 6-phosphogluconate dehydrogenase, decarboxylating (Homo sapiens) (UniProt P52209); assay: 6PGD enzyme inhibitors, primary screen, biochemical, human, recombinant enzyme, NADPH absorbance (AID 1159550;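 active = at least 20% inhibition of 6-phosphogluconate dehydrogenase activity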); conditions: recombinant 6PGD, NADPH absorbance 341 nm; at 10 µM; stronger effect = higher value
[3] = differential killing of epithelial or mesenchymal cells, primary screen, imaging, PC-3E GFP, TEM4-18 mCherry, co-culture (AID 1345086;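 active = compounds killing one labelled cell type while sparing the other, by normalised counts and ratio limits, not self-fluorescent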;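 for all read-outs here: cells exposed to compound for 72 h before imaging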;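 for red/green cell ratio (normalised): normalised mesenchymal count divided by normalised epithelial count so high means epithelial killing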); conditions: imaging cell counts, at 1 µM; for red/green cell ratio (normalised): actives lie on both sides, counts scaled to control wells, 1 = unselective
[4] = survival rescue of mitochondrial mutant cells in low glucose, primary screen, MELAS cybrids, Rieske KO mouse fibroblasts, CellTiter-Glo (AID 1508586;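 active = mean z-score across replicates of 1.96 or higher in either the MELAS or the Rieske mutant cell line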;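 note: z relative to plate mean and SD of compound and empty wells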)
[5] = target: NAD(+) hydrolase SARM1 (Homo sapiens) (UniProt Q6SZW1); assay: SARM1 TIR NADase inhibitors, cell lysate, NAD-Glo luminescence (AID 1508614;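 active = compound whose remaining NAD level is above about 45 nM, limit read from the data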;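 note: higher remaining NAD means stronger inhibition of SARM1 NADase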); conditions: SAM-TIR HEK293T lysate NADase, at 1 µM, stronger effect = higher value
[6] = target: Mitogen-activated protein kinase 7 (Homo sapiens) (UniProt Q13164); assay: ERK5 transactivation activators in reporter cells, primary screen, cell-based, HTS (AID 1508626;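 active = luciferase signal above three times the same-plate solvent-only control wells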;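 note: luciferase driven by Gal4-ERK5 fusion binding five Gal4 sites before minimal TATA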); conditions: HeLa Gal4-ERK5 transactivation, 18 h, at 5 µM, stronger effect = higher value
[7] = viability rescue of complex I mutant cybrids, primary screen, cell-based, galactose medium, ATP luminescence (AID 1645843;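 active = z-score of at least 1.8 in each of two replicates, scored against plate mean and spread of sample wells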;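 note: positive z means more ATP and so rescue of galactose-driven cybrid death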); conditions: complex I mutant cybrid cells, 72 h, stronger effect = higher value
[8] = liver-stage malaria parasite growth inhibition, primary screen, cell-based, HepG2, luciferase luminescence, HepG2 viability (AID 624349; in the data active = parasite load remaining mostly below about 12%, no sharp cut-off; inactive = mostly above about 10%;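 note: 100% = mean of DMSO negative control wells on the same plate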); conditions: P. berghei liver stage in HepG2, luciferase luminescence, concentration not given here; parasite load remaining: stronger effect = lower value; viability: measured here: HepG2 viability without parasites
[9] = Cy5 fluorescence interference with SSB-bound oligo, artefact control for HCV NS3 helicase inhibitor project, biochemical, NIH Clinical Collection, E. coli SSB (AID 743268; call rule not given here)
[10] = test system: Hepatitis C virus NS3 helicase; assay: HCV NS3 helicase inhibitors, primary screen, biochemical, fluorescence polarization, NIH Clinical Collection (AID 743270; call rule not given here); conditions: NS3 helicase binding to Cy5-dT15 DNA, stronger effect = higher value, concentration not given here
[11] = target: Single-stranded DNA-binding protein (Escherichia coli (strain K12)) (UniProt P0AGE0); assay: E. coli SSB displacement from DNA, counter-screen for HCV NS3 helicase inhibitor project, biochemical, fluorescence polarization, NIH Clinical Collection (AID 743271; in the data active = inhibition above about 28%); conditions: stronger effect = higher value, concentration not given here
[12] = fluorescence interference in NS3h assay format, artefact control for HCV NS3 helicase inhibitor project, biochemical, NIH Clinical Collection (AID 743272; call rule not given here;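 note: HCV NS3 helicase with a Cy5 labelled single stranded DNA probe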); conditions: fluorescence interference counterscreen, stronger effect = lower value
[13] = sensitizers of A549 cells to miR-34 induction, primary screen, imaging, A549 dox-inducible miR-34, nuclei and caspase counts (AID 1347080;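 active = compounds whose cell count with miR-34 switched on is under 0.7 times the count with it off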); conditions: A549 miR-34 inducible, Hoechst nuclei count, 48 h
[14] = test system: F380Y; assay: modulators of BK channel variants, profiling panel, selectivity assay, cell-based, U2OS BacMam, thallium flux, beta subunits (AID 1259406); conditions: at 30 µM;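 note: initial slope of Thallos dye fluorescence rise after thallium is added; log ratio against the mean of 0.3% DMSO vehicle wells on the same plate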
[15] = test system: F380Y/beta2Delta; assay: as above; conditions: at 30 µM
[16] = target: Calcium-activated potassium channel subunit alpha-1 (Homo sapiens) + Leucine-rich repeat-containing protein 26 (Homo sapiens) (UniProt Q12791+Q2I0M4); assay: as above; conditions: F380Y/Slo1WT/gamma1, at 30 µM
[17] = test system: R275C; assay: as above; conditions: at 30 µM
[18] = test system: R275C/beta1; assay: as above; conditions: at 30 µM
[19] = test system: R275C/beta2Delta; assay: as above; conditions: at 30 µM
[20] = measured here: epithelial PC-3E GFP cell survival
[21] = measured here: mesenchymal TEM4-18 mCherry cell survival
[22] = MELAS cybrid survival, CellTiter-Glo 48 h, stronger effect = higher value
[23] = Rieske KO mouse fibroblast survival, CellTiter-Glo 72 h
[24] = stronger effect = lower value, cell number ratio, induced over uninduced
[25] = measured here: relative caspase fold change +Dox/-Dox
[26] = measured here: total cells with miR-34 induction, stronger effect = lower value
[27] = measured here: total cells without miR-34 induction

Chain of Mitogen-activated protein kinase 7 (Homo sapiens) (Q13164 whole entry, looked up, the tested form may be a part): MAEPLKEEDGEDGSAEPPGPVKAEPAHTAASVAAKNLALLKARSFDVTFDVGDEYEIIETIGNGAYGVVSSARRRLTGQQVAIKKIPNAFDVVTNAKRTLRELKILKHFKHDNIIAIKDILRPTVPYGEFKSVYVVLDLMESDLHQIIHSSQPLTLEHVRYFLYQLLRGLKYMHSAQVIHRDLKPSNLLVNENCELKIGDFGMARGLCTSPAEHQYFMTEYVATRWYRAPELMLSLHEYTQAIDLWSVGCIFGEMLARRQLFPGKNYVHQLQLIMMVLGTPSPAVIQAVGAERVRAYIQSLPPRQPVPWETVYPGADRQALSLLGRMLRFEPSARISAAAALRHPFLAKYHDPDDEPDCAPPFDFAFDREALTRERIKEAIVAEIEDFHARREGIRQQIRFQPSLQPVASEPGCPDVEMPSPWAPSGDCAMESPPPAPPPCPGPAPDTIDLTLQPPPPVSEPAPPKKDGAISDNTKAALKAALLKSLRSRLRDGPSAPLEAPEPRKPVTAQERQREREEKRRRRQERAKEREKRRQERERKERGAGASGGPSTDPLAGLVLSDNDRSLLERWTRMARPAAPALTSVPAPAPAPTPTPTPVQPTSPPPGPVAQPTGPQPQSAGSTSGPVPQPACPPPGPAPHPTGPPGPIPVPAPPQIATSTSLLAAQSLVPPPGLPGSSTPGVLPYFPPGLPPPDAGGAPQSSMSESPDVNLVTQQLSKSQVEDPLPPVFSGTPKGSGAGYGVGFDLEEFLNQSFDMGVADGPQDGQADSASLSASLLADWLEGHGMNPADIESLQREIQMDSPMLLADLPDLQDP
Chain of Calcium-activated potassium channel subunit alpha-1 (Homo sapiens) + Leucine-rich repeat-containing protein 26 (Homo sapiens) (Q2I0M4 whole entry, looked up, one chain of several): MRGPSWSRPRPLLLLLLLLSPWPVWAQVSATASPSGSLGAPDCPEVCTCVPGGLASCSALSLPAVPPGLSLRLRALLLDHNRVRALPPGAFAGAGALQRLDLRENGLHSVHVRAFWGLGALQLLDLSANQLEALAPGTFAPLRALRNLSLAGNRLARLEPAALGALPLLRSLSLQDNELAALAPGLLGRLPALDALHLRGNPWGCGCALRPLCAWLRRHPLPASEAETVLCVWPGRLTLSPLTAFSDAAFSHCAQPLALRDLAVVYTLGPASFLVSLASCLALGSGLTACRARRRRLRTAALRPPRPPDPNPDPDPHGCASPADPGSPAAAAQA
Chain of NAD(+) hydrolase SARM1 (Homo sapiens) (Q6SZW1 whole entry, looked up, the tested form may be a part): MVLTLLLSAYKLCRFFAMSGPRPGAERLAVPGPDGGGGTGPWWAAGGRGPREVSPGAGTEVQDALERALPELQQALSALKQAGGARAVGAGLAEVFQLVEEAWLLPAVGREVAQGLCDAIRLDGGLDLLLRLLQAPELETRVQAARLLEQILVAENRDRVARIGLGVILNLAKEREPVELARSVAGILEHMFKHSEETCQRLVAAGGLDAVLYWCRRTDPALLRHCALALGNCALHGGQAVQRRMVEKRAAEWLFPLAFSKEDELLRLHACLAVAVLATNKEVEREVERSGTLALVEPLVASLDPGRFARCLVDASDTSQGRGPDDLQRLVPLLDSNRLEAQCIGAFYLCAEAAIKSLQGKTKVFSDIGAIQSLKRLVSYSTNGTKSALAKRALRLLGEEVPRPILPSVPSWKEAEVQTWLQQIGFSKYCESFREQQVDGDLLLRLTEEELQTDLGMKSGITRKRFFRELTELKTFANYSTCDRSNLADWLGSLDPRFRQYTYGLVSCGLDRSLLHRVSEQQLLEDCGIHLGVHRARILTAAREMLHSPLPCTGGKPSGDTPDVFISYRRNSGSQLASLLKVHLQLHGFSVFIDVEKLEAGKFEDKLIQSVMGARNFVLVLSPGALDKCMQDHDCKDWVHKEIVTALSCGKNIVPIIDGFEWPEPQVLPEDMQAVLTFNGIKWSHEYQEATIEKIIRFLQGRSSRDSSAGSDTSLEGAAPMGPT
Chain of 6-phosphogluconate dehydrogenase, decarboxylating (Homo sapiens) (P52209 whole entry, looked up): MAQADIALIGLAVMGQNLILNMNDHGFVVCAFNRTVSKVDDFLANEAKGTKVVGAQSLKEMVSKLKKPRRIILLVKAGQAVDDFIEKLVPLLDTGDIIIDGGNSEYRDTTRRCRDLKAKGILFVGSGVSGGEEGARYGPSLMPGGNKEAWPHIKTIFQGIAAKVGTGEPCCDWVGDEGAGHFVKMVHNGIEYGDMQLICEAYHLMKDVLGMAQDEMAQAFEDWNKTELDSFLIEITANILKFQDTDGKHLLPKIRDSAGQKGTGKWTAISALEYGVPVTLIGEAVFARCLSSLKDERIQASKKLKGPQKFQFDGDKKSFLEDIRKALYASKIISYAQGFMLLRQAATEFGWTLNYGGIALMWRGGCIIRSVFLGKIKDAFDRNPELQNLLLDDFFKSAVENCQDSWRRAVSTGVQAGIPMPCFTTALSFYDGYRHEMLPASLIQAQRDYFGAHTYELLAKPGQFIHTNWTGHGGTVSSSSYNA

Cc1ccc(N(CC2=NCCN2)c2cccc(O)c2)cc1
inactive: survival [1] 15.2 | inhibition [2] -2.41% | red/green cell ratio (normalised) [3] 1 | z-score [4, 22] 0.136 and 0.319 and 0.784 | remaining NAD [5] 10 nM | luciferase signal [6] 116 AU | z-score [7] -0.355 and 0.035
-0.0354 and 0.524 and 0.332: z-score [4, 23]
0.97: normalised cell number [3, 21]
0.96: normalised cell number [3, 20]

CC1=C(CCC(=O)O)c2cc3nc(cc4[nH]c(cc5[nH]c(cc1n2)c(C)c5C(C)O)c(C)c4C(C)O)C(C)=C3CCC(=O)O (stereo not given)
1.29: normalised cell number [3, 21]
0.93: normalised cell number [3, 20]
inactive: inhibition [2] 12.1% | red/green cell ratio (normalised) [3] 1.39

CON=C(C(=O)NC1C(=O)N2C(C(=O)O)=C(COC(C)=O)CSC12)c1csc(N)n1 (stereo not given)
130%: viability [8]
inactive: parasite load remaining [8] 73.2% | fluorescence ratio [9] 1.03 | inhibition [10] 4.09% | fluorescence ratio [12] 1.03 | inhibition [2] -1.56% | fold change [13, 24] 0.991 | z-score [7] 0.145 | log fold change Tl+ flux [14] -0.0263 | log fold change Tl+ flux [15] 0.0186 | log fold change Tl+ flux [16] -0.0048 | log fold change Tl+ flux [17] 0.0263 | log fold change Tl+ flux [18] -0.0272 | log fold change Tl+ flux [19] -0.0298
11400: cell count [13, 26]
active: inhibition [11] 36.1%
11500: cell count [13, 27]
2.86: fold change [13, 25]

COc1ccc2c(=O)c(OC)c(-c3ccccc3)oc2c1
1.02: normalised cell number [3, 21]
1.07: normalised cell number [3, 20]
inactive: inhibition [2] 5.12% | red/green cell ratio (normalised) [3] 0.95

CN1CCN(CC/C=C2/c3ccccc3Sc3ccc(S(=O)(=O)N(C)C)cc32)CC1
inactive: inhibition [2] 2.11% | remaining NAD [5] 10 nM | luciferase signal [6] 108 AU

CC(CCc1ccccc1)NCC(O)c1ccc(O)c(C(N)=O)c1 (stereo not given)
1.24: normalised cell number [3, 21]
-0.173 and -0.159: z-score [4, 23]
inactive: survival [1] 19.1 | fluorescence ratio [9] 1.06 | inhibition [10] -2.27% | inhibition [11] -5.05% | fluorescence ratio [12] 1.02 | inhibition [2] 0.489% | red/green cell ratio (normalised) [3] 1.34 | z-score [4, 22] -0.172 and 0.637 | remaining NAD [5] 10 nM | luciferase signal [6] 116 AU | z-score [7] -0.94 and 0.995 | log fold change Tl+ flux [14] 0.0689 | log fold change Tl+ flux [15] 0.0329 | log fold change Tl+ flux [16] 0.00974 | log fold change Tl+ flux [17] -0.0121 | log fold change Tl+ flux [18] 0.0332 | log fold change Tl+ flux [19] 0.0956
0.93: normalised cell number [3, 20]

CC(C)[N+]1(C)C2CCC1CC(OC(=O)C(CO)c1ccccc1)C2 (stereo not given)
-0.136: z-score [4, 23]
0.608 and 0.704 and 0.785: fold change [13, 25]
11100 and 8310 and 8370: cell count [13, 27]
inactive: survival [1] 16.6 | parasite load remaining [8] 58.8% and 74.5% | fluorescence ratio [9] 1.07 | inhibition [10] -3.18% | inhibition [11] -3.53% | fluorescence ratio [12] 1.02 | inhibition [2] 11.9% | fold change [13, 24] 0.921 and 0.934 and 0.97 | z-score [4, 22] 0.162 | z-score [7] 0.14 and 0.88 | log fold change Tl+ flux [14] 0.00902 | log fold change Tl+ flux [15] -0.00601 | log fold change Tl+ flux [16] 0.0518 | log fold change Tl+ flux [17] 0.0409 | log fold change Tl+ flux [18] -0.0331 | log fold change Tl+ flux [19] 0.000928
10300 and 7770 and 8120: cell count [13, 26]
98.1% and 77.4%: viability [8]

CC(=O)N=c1sc(S(N)(=O)=O)nn1C
1.12: normalised cell number [3, 21]
inactive: survival [1] 5.08 | fluorescence ratio [9] 1.01 | inhibition [10] -0.45% | inhibition [11] -3.53% | fluorescence ratio [12] 1.03 | inhibition [2] 18.8% | red/green cell ratio (normalised) [3] 1.22 | z-score [4, 22] -0.23 and 0.0575 | remaining NAD [5] 10 nM | luciferase signal [6] 80 AU | z-score [7] 0.7 | log fold change Tl+ flux [14] 0.00591 | log fold change Tl+ flux [15] 0.00714 | log fold change Tl+ flux [16] -0.0355 | log fold change Tl+ flux [17] 0.00598 | log fold change Tl+ flux [18] -0.028 | log fold change Tl+ flux [19] -0.0276
0.92: normalised cell number [3, 20]
-0.175 and -0.724: z-score [4, 23]

C#C[C@]1(OC(C)=O)CC[C@H]2[C@@H]3CCC4=CC(=O)CC[C@@H]4[C@H]3CC[C@@]21C
inactive: parasite load remaining [8] 26.4% | fluorescence ratio [9] 1.05 | inhibition [10] -3.18% | inhibition [11] 7.15% | fluorescence ratio [12] 0.89 | inhibition [2] -1.74% | fold change [13, 24] 0.989 | remaining NAD [5] 24 nM | luciferase signal [6] 28 AU | z-score [7] -1.36 | log fold change Tl+ flux [14] -0.0982 | log fold change Tl+ flux [15] -0.0589 | log fold change Tl+ flux [16] -0.0258 | log fold change Tl+ flux [17] -0.00546 | log fold change Tl+ flux [18] 0.0232 | log fold change Tl+ flux [19] 0.0192
96.7%: viability [8]
9280: cell count [13, 27]
1.09: fold change [13, 25]
9170: cell count [13, 26]
